Test results published in the supplement of paper PMC7411054.
Where a name gives a salt, the structure may show the parent alone.

What was measured:
Assay in all cases: phenotypically active (imaging signature differs from DMSO and reproducible) at any of 0.3-9 uM (binary (1 = active, 0 = inactive)); higher = active
Details in all cases: treatment time: 24 h
[1] = tested on: A549-ACTB-RAB5A
Outline: (§1)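 Four wells per concentration (0.3, 1, 3 or 9 µM) were treated for 24 h in each of fifteen gene-edited reporter lines from A549, HepG2 and WPMY1 cells, then imaged live. After normalising live-cell features to solvent control wells, deviation was defined as ≥3 of 4 wells lying past the 95th percentile of control Euclidean distances. Reproducibility was defined as a median replicate Pearson correlation above the 95th percentile of non-replicates. Both had to hold for phenotypic activity.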

[2] = tested on: A549-CANX-COX4
Outline: as §1

[3] = tested on: A549-GM130-SQSTM1
Outline: as §1

[4] = tested on: A549-TP53BP1-CLTA
Outline: as §1

[5] = tested on: A549-TUBA1B-RELA
Outline: as §1

[6] = tested on: HepG2-ACTB-RAB5A
Outline: as §1

[7] = tested on: HepG2-CANX-COX4
Outline: as §1

[8] = tested on: HepG2-GM130-SQSTM1
Outline: as §1

[9] = tested on: HepG2-TP53BP1-CLTA
Outline: as §1

[10] = tested on: HepG2-TUBA1B-RELA
Outline: as §1

[11] = tested on: WPMY1-ACTB-RAB5A
Outline: as §1

[12] = tested on: WPMY1-CANX-COX4
Outline: as §1

[13] = tested on: WPMY1-GM130-SQSTM1
Outline: as §1

[14] = tested on: WPMY1-TP53BP1-CLTA
Outline: as §1

[15] = tested on: WPMY1-TUBA1B-RELA
Outline: as §1

Measured: phenotypically active

O=P(O)(O)C(O)(Cc1cccnc1)P(=O)(O)O [risedronate]
inactive: [1] 0 | [2] 0 | [3] 0 | [4] 0 | [5] 0 | [6] 0 | [7] 0 | [8] 0 | [9] 0 | [10] 0 | [11] 0 | [12] 0 | [13] 0 | [14] 0 | [15] 0

CC1(C)[C@@H](O)CC[C@]2(C)[C@H]3C(=O)C=C4[C@@H]5C[C@@](C)(C(=O)O)CC[C@]5(C)CC[C@@]4(C)[C@]3(C)CC[C@@H]12 [Glycyrrhetinic Acid]
inactive: [1] 0 | [2] 0 | [3] 0 | [4] 0 | [5] 0 | [6] 0 | [7] 0 | [8] 0 | [9] 0 | [10] 0 | [11] 0 | [12] 0 | [13] 0 | [14] 0 | [15] 0

CC(C)c1ccc(NC(=O)Cn2cnc3c2c(=O)n(C)c(=O)n3C)cc1
inactive: [1] 0 | [2] 0 | [3] 0 | [4] 0 | [5] 0 | [6] 0 | [7] 0 | [8] 0 | [9] 0 | [10] 0 | [11] 0 | [12] 0 | [13] 0 | [14] 0 | [15] 0

CN(C)CCCSc1ccccc1NC(=O)/C=C/c1ccccc1 [Cinanserin hydrochloride]
inactive: [1] 0 | [2] 0 | [3] 0 | [4] 0 | [5] 0 | [6] 0 | [7] 0 | [8] 0 | [9] 0 | [10] 0 | [11] 0 | [12] 0 | [13] 0 | [14] 0 | [15] 0

CNS(=O)(=O)CCc1ccc2[nH]cc(C3CCN(C)CC3)c2c1 [naratriptan]
inactive: [1] 0 | [2] 0 | [3] 0 | [4] 0 | [5] 0 | [6] 0 | [7] 0 | [8] 0 | [9] 0 | [10] 0 | [11] 0 | [12] 0 | [13] 0 | [14] 0 | [15] 0

Nc1ncnc2c1cnn2-c1ccccc1
inactive: [1] 0 | [2] 0 | [3] 0 | [4] 0 | [5] 0 | [6] 0 | [7] 0 | [8] 0 | [9] 0 | [10] 0 | [11] 0 | [12] 0 | [13] 0 | [14] 0 | [15] 0

O=C(/C=C\c1ccc(O)c(O)c1)O[C@H]1C[C@](OC(=O)/C=C/c2ccc(O)c(O)c2)(C(=O)O)C[C@H](O)[C@H]1O [Cynarin]
inactive: [1] 0 | [2] 0 | [3] 0 | [4] 0 | [5] 0 | [6] 0 | [7] 0 | [8] 0 | [9] 0 | [10] 0 | [11] 0 | [12] 0 | [13] 0 | [14] 0 | [15] 0

CC1=C(CC(=O)O)c2cc(F)ccc2/C1=C\c1ccc(S(C)=O)cc1 (stereo not given) [sulindac]
inactive: [1] 0 | [2] 0 | [3] 0 | [4] 0 | [5] 0 | [6] 0 | [7] 0 | [8] 0 | [9] 0 | [10] 0 | [11] 0 | [12] 0 | [13] 0 | [14] 0 | [15] 0

CC[N+](CC)(CC)CCOc1cccc(OCC[N+](CC)(CC)CC)c1OCC[N+](CC)(CC)CC [gallamine-triethiodide]
inactive: [1] 0 | [2] 0 | [3] 0 | [4] 0 | [5] 0 | [6] 0 | [7] 0 | [8] 0 | [9] 0 | [10] 0 | [11] 0 | [12] 0 | [13] 0 | [14] 0 | [15] 0

C[n+]1cccc(C(=O)O)c1 [Trigonelline hydrochloride]
inactive: [1] 0 | [2] 0 | [3] 0 | [4] 0 | [5] 0 | [6] 0 | [7] 0 | [8] 0 | [9] 0 | [10] 0 | [11] 0 | [12] 0 | [13] 0 | [14] 0 | [15] 0

CC[N+](C)(C)c1cccc(O)c1 [edrophonium]
inactive: [1] 0 | [2] 0 | [3] 0 | [4] 0 | [5] 0 | [6] 0 | [7] 0 | [8] 0 | [9] 0 | [10] 0 | [11] 0 | [12] 0 | [13] 0 | [14] 0 | [15] 0

CCN1C(C)(C)CC(Oc2ccc(C(=O)Nc3ccc(NC(=O)Nc4cc(C(C)(C)C)on4)cc3)nc2)CC1(C)C
inactive: [1] 0 | [2] 0 | [3] 0 | [4] 0 | [5] 0 | [6] 0 | [7] 0 | [8] 0 | [9] 0 | [10] 0 | [11] 0 | [12] 0 | [13] 0 | [14] 0 | [15] 0
